The record followed here is ChEMBL document CHEMBL1961873, “Compounds: GSK PKIS; Assays: Nanosyn kinase panel” (2012).

Assay [1] deals with Proto-oncogene tyrosine-protein kinase receptor Ret (Homo sapiens), P07949 [Y791F]. As to conditions: at 1 µM.
Assay [2] deals with Macrophage-stimulating protein receptor (Homo sapiens) (UniProt Q04912). The conditions noted are these: at 0.1 µM.
For assay [3] the target is unchanged. As to conditions: at 1 µM.
Assay [4] addresses Proto-oncogene tyrosine-protein kinase ROS (Homo sapiens) (UniProt P08922). As to conditions: at 0.1 µM.
Assay [5] has the same target. As to conditions: at 1 µM.
Assay [6] deals with Proto-oncogene tyrosine-protein kinase Src (Homo sapiens) (UniProt P12931). As to conditions: at 0.1 µM.
For assay [7] the target is unchanged. The conditions noted are these: at 1 µM.
Assay [8] deals with Tyrosine-protein kinase Srms (Homo sapiens) (UniProt Q9H3Y6). As to conditions: at 0.1 µM.
Assay [9] has the same target. As to conditions: at 1 µM.
In assay [10] the target is Tyrosine-protein kinase SYK (Homo sapiens) (UniProt P43405). As to conditions: at 0.1 µM.
The target is the same in assay [11]. The conditions noted are these: at 1 µM.
For assay [12], the target named is T1, Tyrosine-protein kinase Tec (Homo sapiens) (UniProt P42680).
T1 sequence (whole entry): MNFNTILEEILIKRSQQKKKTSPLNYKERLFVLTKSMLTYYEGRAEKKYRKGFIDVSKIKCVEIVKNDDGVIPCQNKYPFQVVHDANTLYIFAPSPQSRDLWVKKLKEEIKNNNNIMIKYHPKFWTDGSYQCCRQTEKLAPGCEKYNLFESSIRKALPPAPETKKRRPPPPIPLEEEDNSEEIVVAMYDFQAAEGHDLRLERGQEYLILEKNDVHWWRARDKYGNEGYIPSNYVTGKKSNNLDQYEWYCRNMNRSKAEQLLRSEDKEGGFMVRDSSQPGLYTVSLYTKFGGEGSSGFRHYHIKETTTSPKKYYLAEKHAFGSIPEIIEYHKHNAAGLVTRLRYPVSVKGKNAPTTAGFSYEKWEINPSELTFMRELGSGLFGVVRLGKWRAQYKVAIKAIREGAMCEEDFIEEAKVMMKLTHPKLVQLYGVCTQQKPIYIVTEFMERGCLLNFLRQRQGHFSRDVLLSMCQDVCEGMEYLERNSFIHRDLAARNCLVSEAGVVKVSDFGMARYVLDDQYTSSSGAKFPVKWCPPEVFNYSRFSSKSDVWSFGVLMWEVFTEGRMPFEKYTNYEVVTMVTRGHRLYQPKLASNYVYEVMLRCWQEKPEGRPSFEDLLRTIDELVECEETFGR
As to conditions: at 0.1 µM.

In assay [13] the target is T1, Tyrosine-protein kinase Tec (Homo sapiens). The conditions noted are these: at 1 µM.
Assay [14] concerns the target Angiopoietin-1 receptor (Homo sapiens) (UniProt Q02763). As to conditions: at 0.1 µM.
Assay [15] has the same target. As to conditions: at 1 µM.
For assay [16], the target named is T2, Non-receptor tyrosine-protein kinase TNK1 (Homo sapiens) (UniProt Q13470).
T2 sequence (whole entry): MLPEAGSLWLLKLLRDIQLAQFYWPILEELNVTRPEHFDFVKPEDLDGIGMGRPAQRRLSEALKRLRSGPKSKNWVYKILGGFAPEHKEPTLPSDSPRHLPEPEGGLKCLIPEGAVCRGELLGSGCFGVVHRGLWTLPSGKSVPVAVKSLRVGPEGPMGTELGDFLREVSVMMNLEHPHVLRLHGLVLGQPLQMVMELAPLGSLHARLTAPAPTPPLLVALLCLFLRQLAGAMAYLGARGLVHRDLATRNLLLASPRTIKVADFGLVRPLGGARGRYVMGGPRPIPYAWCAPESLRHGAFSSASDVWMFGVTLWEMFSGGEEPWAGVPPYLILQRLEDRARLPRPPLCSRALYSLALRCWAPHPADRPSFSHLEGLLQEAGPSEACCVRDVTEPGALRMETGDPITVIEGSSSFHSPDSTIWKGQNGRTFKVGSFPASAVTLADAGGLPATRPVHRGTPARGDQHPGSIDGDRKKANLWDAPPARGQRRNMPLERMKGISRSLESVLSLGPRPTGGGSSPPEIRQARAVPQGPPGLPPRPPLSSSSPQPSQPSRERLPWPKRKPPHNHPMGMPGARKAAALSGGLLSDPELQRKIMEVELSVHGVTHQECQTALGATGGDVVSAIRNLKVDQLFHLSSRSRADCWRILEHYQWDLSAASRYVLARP
The conditions noted are these: at 0.1 µM.

Assay [17] deals with T2, Non-receptor tyrosine-protein kinase TNK1 (Homo sapiens). As to conditions: at 1 µM.
The target in assay [18] is Activated CDC42 kinase 1 (Homo sapiens) (UniProt Q07912). The conditions noted are these: at 0.1 µM.
Assay [19] shares this target. The conditions noted are these: at 1 µM.
The target in assay [20] is High affinity nerve growth factor receptor (Homo sapiens) (UniProt P04629). The conditions noted are these: at 0.1 µM.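 Also: each value is a mean of replicate percent inhibition readings against TRKA kinase.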
High affinity nerve growth factor receptor (Homo sapiens), sequence (P04629 33-796 limits assumed): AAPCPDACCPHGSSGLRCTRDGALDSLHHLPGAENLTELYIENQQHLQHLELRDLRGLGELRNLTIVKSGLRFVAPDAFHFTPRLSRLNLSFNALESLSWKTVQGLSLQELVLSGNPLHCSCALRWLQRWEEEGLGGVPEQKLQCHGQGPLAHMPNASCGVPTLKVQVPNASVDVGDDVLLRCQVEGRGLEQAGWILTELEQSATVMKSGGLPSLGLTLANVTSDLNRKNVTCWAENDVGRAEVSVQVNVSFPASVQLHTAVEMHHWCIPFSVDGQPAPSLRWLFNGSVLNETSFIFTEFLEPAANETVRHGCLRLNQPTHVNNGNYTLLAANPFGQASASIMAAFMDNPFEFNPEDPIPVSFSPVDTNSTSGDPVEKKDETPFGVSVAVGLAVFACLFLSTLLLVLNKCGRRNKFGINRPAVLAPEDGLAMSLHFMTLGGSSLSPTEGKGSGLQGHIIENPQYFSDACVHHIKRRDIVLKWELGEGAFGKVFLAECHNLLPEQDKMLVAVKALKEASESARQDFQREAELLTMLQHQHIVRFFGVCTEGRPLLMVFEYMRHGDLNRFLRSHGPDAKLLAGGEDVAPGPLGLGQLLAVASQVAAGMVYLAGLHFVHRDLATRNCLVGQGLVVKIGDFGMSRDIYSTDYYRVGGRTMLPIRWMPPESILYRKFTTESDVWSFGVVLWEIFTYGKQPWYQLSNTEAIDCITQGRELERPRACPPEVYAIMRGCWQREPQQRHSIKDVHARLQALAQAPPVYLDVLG

Proto-oncogene tyrosine-protein kinase ROS (Homo sapiens), sequence (P08922 whole entry): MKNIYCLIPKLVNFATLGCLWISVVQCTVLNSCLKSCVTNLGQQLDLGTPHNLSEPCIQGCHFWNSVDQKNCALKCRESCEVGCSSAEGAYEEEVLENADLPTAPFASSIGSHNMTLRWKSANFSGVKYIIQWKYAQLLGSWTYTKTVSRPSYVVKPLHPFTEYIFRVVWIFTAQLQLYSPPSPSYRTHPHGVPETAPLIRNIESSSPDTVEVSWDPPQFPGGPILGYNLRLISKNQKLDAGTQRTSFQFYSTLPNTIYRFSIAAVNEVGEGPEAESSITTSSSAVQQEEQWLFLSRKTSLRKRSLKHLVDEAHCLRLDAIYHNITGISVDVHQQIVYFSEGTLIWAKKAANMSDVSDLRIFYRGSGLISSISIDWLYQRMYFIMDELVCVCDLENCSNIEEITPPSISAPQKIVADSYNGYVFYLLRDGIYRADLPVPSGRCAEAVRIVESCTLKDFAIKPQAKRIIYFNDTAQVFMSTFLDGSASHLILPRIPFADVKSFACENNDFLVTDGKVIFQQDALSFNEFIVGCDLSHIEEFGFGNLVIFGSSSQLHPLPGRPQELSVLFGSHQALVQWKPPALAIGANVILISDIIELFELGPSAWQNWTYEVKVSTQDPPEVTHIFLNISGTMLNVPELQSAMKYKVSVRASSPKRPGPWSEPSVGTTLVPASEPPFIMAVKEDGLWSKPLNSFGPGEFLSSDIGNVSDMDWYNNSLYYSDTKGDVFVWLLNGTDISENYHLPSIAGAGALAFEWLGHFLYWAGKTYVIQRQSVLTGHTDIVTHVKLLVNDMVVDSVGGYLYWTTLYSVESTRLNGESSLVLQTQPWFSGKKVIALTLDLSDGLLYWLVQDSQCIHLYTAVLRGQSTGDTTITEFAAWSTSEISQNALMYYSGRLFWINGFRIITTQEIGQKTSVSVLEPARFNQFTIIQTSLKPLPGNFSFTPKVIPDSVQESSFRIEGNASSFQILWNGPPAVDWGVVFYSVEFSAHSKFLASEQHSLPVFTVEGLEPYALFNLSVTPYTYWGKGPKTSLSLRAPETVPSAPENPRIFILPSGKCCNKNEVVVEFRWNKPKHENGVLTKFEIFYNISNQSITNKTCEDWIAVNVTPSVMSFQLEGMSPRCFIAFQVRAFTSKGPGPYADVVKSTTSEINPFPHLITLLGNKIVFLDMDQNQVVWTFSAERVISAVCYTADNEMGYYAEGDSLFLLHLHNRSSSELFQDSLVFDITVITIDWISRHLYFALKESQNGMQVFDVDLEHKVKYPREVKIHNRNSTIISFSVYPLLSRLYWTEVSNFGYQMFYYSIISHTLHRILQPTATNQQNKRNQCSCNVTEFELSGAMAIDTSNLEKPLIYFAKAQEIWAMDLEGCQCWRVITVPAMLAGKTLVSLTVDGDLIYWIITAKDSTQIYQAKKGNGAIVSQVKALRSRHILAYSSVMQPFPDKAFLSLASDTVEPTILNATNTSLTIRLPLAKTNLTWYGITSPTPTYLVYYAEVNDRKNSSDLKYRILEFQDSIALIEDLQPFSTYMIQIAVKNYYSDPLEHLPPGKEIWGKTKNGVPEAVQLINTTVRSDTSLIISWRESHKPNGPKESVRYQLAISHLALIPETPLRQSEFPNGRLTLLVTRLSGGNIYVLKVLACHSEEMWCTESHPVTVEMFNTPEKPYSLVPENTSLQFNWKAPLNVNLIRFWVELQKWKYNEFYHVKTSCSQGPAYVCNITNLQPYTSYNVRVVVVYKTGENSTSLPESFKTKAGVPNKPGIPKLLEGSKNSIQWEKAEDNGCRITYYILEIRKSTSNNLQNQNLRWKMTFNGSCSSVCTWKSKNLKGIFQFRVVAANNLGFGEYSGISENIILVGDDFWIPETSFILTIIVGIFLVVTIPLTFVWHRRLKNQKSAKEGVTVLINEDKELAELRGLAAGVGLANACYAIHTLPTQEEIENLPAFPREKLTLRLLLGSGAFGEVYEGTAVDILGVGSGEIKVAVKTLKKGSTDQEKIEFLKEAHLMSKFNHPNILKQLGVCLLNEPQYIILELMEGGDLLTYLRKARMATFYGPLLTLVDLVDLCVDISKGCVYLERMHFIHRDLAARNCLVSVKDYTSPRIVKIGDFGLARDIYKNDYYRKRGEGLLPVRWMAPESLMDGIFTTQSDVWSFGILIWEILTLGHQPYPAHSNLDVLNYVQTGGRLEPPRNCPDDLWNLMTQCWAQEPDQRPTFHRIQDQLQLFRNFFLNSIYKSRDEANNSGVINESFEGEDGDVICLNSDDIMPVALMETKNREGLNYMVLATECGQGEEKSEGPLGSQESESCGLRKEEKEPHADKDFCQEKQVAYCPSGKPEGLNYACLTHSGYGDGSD
Activated CDC42 kinase 1 (Homo sapiens), sequence (Q07912 whole entry, looked up): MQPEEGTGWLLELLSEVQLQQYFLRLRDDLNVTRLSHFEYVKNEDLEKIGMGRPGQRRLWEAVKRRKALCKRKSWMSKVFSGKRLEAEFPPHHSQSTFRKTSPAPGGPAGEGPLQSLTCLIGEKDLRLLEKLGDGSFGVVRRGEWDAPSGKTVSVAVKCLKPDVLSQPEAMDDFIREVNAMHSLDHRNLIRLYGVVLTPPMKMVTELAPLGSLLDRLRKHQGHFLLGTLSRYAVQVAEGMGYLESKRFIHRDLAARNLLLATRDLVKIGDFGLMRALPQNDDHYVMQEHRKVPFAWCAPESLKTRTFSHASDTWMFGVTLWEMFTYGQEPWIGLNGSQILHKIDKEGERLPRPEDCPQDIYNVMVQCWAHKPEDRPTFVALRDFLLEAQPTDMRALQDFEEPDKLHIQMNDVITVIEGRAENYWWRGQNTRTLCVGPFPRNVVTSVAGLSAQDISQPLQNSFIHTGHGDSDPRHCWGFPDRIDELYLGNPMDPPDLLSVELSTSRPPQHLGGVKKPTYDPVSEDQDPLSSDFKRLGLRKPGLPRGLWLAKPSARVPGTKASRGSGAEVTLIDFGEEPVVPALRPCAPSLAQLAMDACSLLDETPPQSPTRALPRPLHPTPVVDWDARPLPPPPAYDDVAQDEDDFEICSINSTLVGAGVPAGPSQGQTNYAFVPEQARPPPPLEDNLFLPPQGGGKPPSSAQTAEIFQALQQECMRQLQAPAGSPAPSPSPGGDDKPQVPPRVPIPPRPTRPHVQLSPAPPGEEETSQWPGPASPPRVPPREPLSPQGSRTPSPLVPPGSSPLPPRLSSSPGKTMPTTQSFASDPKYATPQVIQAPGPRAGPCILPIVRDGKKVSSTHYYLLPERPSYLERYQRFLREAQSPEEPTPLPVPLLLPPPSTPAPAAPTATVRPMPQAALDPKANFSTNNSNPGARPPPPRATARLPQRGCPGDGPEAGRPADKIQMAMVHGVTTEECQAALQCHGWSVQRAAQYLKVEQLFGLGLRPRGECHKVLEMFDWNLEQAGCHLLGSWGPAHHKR
Proto-oncogene tyrosine-protein kinase Src (Homo sapiens), sequence (P12931 2-536 limits assumed): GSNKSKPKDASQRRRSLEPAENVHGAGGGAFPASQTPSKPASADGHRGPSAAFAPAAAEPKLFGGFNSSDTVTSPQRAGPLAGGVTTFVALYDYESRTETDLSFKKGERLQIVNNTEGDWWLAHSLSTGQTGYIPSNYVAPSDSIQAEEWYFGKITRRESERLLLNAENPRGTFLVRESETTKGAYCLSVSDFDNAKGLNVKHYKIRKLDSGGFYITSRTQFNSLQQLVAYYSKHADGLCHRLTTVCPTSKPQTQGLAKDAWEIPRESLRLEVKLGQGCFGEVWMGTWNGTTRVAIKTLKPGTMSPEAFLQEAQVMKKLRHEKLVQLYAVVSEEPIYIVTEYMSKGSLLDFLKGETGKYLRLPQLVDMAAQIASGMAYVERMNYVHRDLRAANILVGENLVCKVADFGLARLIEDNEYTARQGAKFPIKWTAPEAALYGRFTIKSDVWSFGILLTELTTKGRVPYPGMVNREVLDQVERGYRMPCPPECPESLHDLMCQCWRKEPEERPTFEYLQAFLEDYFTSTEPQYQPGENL

Take `COc1ccc2cc(-c3c(-c4ccncc4)nc(-c4ccc(S(C)(=O)=O)cc4C)n3C)ccc2c1`: the inhibition (usually the relative decrease from the control value, in per cent) in [1] was 26.6%; in [2], 0.23%; in [3], -0.19%; in [4], 6.07%; in assay [5], 8.9%; in assay [6] it was 3.38%. The inhibition in assay [7] was found to be 11.2%; in assay [8], 1.11%; in assay [9], 5.61%; in assay [10], 0.01%; in [11] it was 0.26%; in assay [12] it was 4.38%. Also, the inhibition in [13] is 5.26%; in assay [14] it was 75%; in assay [15], 78.7%; in [16], 4.94%; in [17] it was 29.3%; in [18], 0.74%. In addition, the inhibition in [19] worked out at 3.77%; in [20] it was 3.75%.

For `CN(c1ccc(NC(=O)Nc2c(Cl)cccc2Cl)cc1)c1ccnc(Nc2cccc(CS(C)(=O)=O)c2)n1`, the inhibition in assay [1] is 64.8%; in [2], 68.8%; in assay [3] it was 82.1%; in [4], 14.8%; in assay [5], 33.5%; in [6], 40.7%. Also, the inhibition in assay [7] was 65.4%; in [8], 2.98%; in [9], 3.99%; in assay [10], 2.77%; in [11], -9.25%; in assay [12], 10.1%. The inhibition worked out at 21.4% in [13]; 64.2% in assay [14]; 72.1% in assay [15]; 59.8% in assay [16]; 84.1% in [17]; 1.13% in [18]. In addition, the inhibition in [19] came out at 4.21%; in assay [20], 49.7%.

Consider `COc1cc2ncn(-c3cc(OCc4ccccc4C(F)(F)F)c(C(C)=O)s3)c2cc1OC`, for which the inhibition is 12.8% in assay [1]; 2.88% in [2]; 20% in assay [3]; 0.39% in assay [4]; 7.62% in [5]; 6.86% in assay [6]. The inhibition in assay [7] is 6.06%; in [8], -2.02%; in assay [9] it was 0.82%; in [10], 0.3%; in assay [11], -5.75%; in assay [12] it was -0.08%. In addition, the inhibition was found to be 5.16% in assay [13]; 1.54% in assay [14]; 8.41% in assay [15]; 0.64% in assay [16]; 23.6% in assay [17]; 1.52% in assay [18]. Further, the inhibition was 3.29% in assay [19] and 2.3% in assay [20].

Turning to `C#Cc1cccc(Nc2ncnc3ccc(OCCCCNCCS(C)(=O)=O)cc23)c1`, the inhibition in assay [1] was 31.3%; in assay [2] it was 1.53%; in [3], 7.33%; in assay [4] it was 3.71%; in [5] it was 8.09%; in [6], 1.2%. In addition, the inhibition in assay [7] was 17.9%; in [8], 0.83%; in [9] it was 5.07%; in assay [10] it was -6.78%; in assay [11] it was 0.39%; in assay [12], 5.96%. The inhibition in [13] was 9.84%; in assay [14], 5.13%; in [15] it was 12.5%; in assay [16] it was 2.31%; in assay [17], 20.9%; in [18], 2.03%. The inhibition in [19] was 7.01%; in assay [20], 2.95%.

As to `CN(C)c1ccc2c(c1)/C(=C/Nc1ccc(S(N)(=O)=O)cc1)C(=O)N2`, the inhibition was 47% in [1]; -0.09% in assay [2]; 7.23% in [3]; 4.66% in [4]; 8.86% in [5]; -4.52% in assay [6]. Also, the inhibition in assay [7] was determined as 27.4%; in [8], 1.2%; in assay [9], 3.48%; in assay [11] it was 0.31%; in [12], 1.4%; in [13], 2.35%. Also, the inhibition in assay [14] amounted to 1.03%; in assay [15], 5.59%; in [16], 0.71%; in assay [17], 5.7%; in assay [18], 0.14%; in [19], 1.79%. The inhibition in assay [20] turned out to be 6.93%.

For `COc1ccc(C2=C(N3CCc4ccccc43)C(=O)NC2=O)cc1`, the inhibition in assay [1] is 9.39%; in [2], 9.63%; in assay [3] it was 6.83%; in assay [4] it was 6.01%; in [5], 9.68%; in assay [6], -1.55%. In addition, the inhibition is 10.8% in assay [7]; 7.78% in assay [8]; 14.7% in assay [9]; -4.17% in assay [10]; 2.15% in assay [11]; 5.51% in assay [12]. Also, the inhibition in [13] came to 6.81%; in [14] it was 2.29%; in assay [15] it was 3.07%; in [16] it was 4.3%; in [17] it was 13.9%; in assay [18], 1.51%. Also, the inhibition in [19] turned out to be 2.14%; in assay [20], 5.01%.

As for `COc1cc2ncn(-c3cc(OCc4cccs4)c(C(N)=O)s3)c2cc1OC`, the inhibition came to 54.5% in assay [1]; 5.86% in [2]; 7.33% in assay [3]; 7.93% in assay [4]; 30.5% in assay [5]; 3.31% in [6]. Besides, the inhibition in assay [7] was 17.6%; in [8], 2.39%; in [9], 7.35%; in assay [10], 0.21%; in [11] it was 0.32%; in assay [12], -0.38%. Besides, the inhibition was 2.67% in [13]; 4.44% in [14]; 27.3% in assay [15]; 10.4% in assay [16]; 53.9% in assay [17]; 3.84% in assay [18]. In addition, the values for the inhibition in assay [19] and in assay [20] were 9.04% and -0.38%, respectively.

As for `O=C(Nc1n[nH]c2nc(-c3ccco3)ccc12)C1CC1`, the inhibition in [1] is 8.66%; in assay [2] it was -0.93%; in [3], 4.1%; in [4], 3%; in assay [5], 3.03%; in assay [6], -4.02%. The inhibition was 4.81% in [7]; 1.77% in [8]; 1.57% in [9]; -0.47% in assay [10]; 1.5% in [11]; 1.47% in [12]. Moreover, the inhibition is 3.97% in assay [13]; 5.28% in assay [14]; 10.4% in assay [15]; 0.16% in [16]; 1.24% in assay [17]; -0.07% in assay [18]. The inhibition in [19] is 0.93%; in assay [20], 4.04%.
